The results in this text go back to the supplement of paper PMC13380429.

The structures appear in SMILES notation.

In assay [1] the test system is Vero E6 infected with SARS-CoV-2. Description: morphology score (similarity to uninfected cells); higher = more like uninfected cells. Conditions: 24 h.
Assay [2] shares this test system. Kind of assay: SARS-CoV-2 infection rate relative to infected DMSO; higher = more infection, active = 60 or less. Conditions: 24 h.

Take `COc1ccc2[nH]c([S+]([O-])Cc3ncc(C)c(OC)c3C)nc2c1` (stereo not given) [omeprazole-magnesium] (10 µM): the morphology score in assay [1] is -0.138. Moreover, the SARS-CoV-2 infection rate in assay [2] is 116% (inactive).
Compound `CN[C@H]1CC[C@@H](c2ccc(Cl)c(Cl)c2)c2ccccc21` (0.833333 µM) gave a morphology score in assay [1] of 0.143. In addition, the SARS-CoV-2 infection rate in assay [2] is 89.5% (inactive).
As to `CC(C)C[C@H](NC(=O)[C@H](CCc1ccccc1)NC(=O)CN1CCOCC1)C(=O)N[C@@H](Cc1ccccc1)C(=O)N[C@@H](CC(C)C)C(=O)[C@@]1(C)CO1` [carfilzomib] (0.833333 µM), the morphology score in assay [1] was 0.00273. The SARS-CoV-2 infection rate in assay [2] is 42% (active).
In the case of `O=C1NCN(c2ccccc2)C12CCN(CC1COc3ccccc3O1)CC2` (stereo not given) [spiroxatrine] (10 µM), in assay [1], the morphology score is -0.179. In addition, the SARS-CoV-2 infection rate in assay [2] was 114% (inactive).
In assay [1], `NC(=O)c1ccc([N+](=O)[O-])cc1Cl` [aklomide] (10 µM) had a morphology score of -0.229. The SARS-CoV-2 infection rate in assay [2] was 114% (inactive).
With `Nc1c(Br)cc(Br)cc1CN[C@H]1CC[C@H](O)CC1` [ambroxol] (10 µM), the morphology score in assay [1] was -0.155. For the same compound, the SARS-CoV-2 infection rate in assay [2] is 114% (inactive).
In assay [1], `Oc1ccc([C@H]2COc3cc(O)ccc3C2)cc1` [equol] (10 µM) gave a morphology score of -0.116. Moreover, the SARS-CoV-2 infection rate in assay [2] was 114% (inactive).
`CCc1cccc(CC)c1NC(=O)c1nn(C)c2c1CCc1cnc(Nc3ccc(C(=O)NC4CCN(C)CC4)cc3OC(F)(F)F)nc1-2` (10 µM): the morphology score in assay [1] is -0.0668. The SARS-CoV-2 infection rate in assay [2] was 111% (inactive).
Consider `COC(=O)C1=C(C)NC(C)=C(C(=O)O[C@H]2CCN(Cc3ccccc3)C2)[C@H]1c1cccc([N+](=O)[O-])c1` [barnidipine] (10 µM), for which, in assay [1], the morphology score is -0.0592. Also, the SARS-CoV-2 infection rate in assay [2] is 112% (inactive).
Consider `CN1CCN(c2ncc(-c3cc(Cl)cc(Cl)c3Cl)c(N)n2)CC1` [sipatrigine] (10 µM), for which, in assay [1], the morphology score was 0.204. In addition, the SARS-CoV-2 infection rate in assay [2] was 82% (inactive).
